Data: PubChem BioAssay (EPA / NIEHS)
Activity calls are given as the source filed them. Rule for the calls: active = hit-call score of the fitted dose curve at least 0.9, where 1 is the maximum; inactive = score below 0.9.

assay: APR_HepG2_StressKinase_24hr: Apredica 24-hour HepG2 Assay for Stress Kinase (AID 2282922); conditions: HepG2 stress kinase (phospho-c-Jun) imaging, actives raise or lower the signal
Procedure: APR_HepG2_24hr is a cell-based, multiplexed-readout assay that uses HepG2, a human liver cell line, with measurements taken at 24 hours after chemical dosing in a 384-well plate.APR_HepG2_StressKinase_24hr is one of 10 assay component(s) measured or calculated from the APR_HepG2_24hr assay. It is designed to make measurements of enzyme activity, a form of enzyme reporter, as detected with fluorescence intensity signals by HCS Fluorescent Imaging technology.Data from the assay component APR_HepG2_StressKinase_24hr was analyzed into 1 assay endpoint. This assay endpoint, APR_HepG2_StressKinase_24hr, was analyzed with bidirectional fitting relative to DMSO as the negative control and baseline of activity. Using a type of enzyme reporter, measures of protein for gain or loss-of-signal activity can be used to understand the signaling at the pathway-level as they relate to the gene . Furthermore, this assay endpoint can be referred to as a primary readout, because this assay has produced multiple assay endpoints where this one serves a signaling function. To generalize the intended target to other relatable targets, this assay endpoint is annotated to the cell cycle intended target family, where the subfamily is stress response.
Cells were treated with dimethyl sulfoxide (DMSO) as a solvent control at a final concentration of 0.5% v/v or with compounds in DMSO with a resulting final DMSO concentration of 0.5% v/v. Compound treatment was done at concentrations of 0.39, 0.78, 1.56, 3.12, 6.24, 12.5, 25, 50, 100, and 200 uM in duplicate on each plate. Cells were treated with compounds for 1, 24, or 72 hr. Carbonyl […] m-chloro-phenylhydrazone (CCCP) and taxol were used as positive controls for mitochondrial function and cytoskeletal stability, respectively; DMSO served as the negative control for this experiment. Cells were fixed by the direct addition of 50 uL formaldehyde in Hank's Balanced Salt Solution (HBSS) to a final concentration of 3.7%. After incubation in the fixation medium for 30 min at room temperature (293-298 K), cells were rinsed twice with HBSS and treated with cell permeabilization buffer (16 uL of 0.5% Triton X-100) for 10 min at room temperature (293-298 K) before labeling. For mitochondrial membrane potential and mitochondrial measurements, pre-fixed cells were incubated with 50 uL of MitoTracker Red CMXRos (Invitrogen) at a concentration of 250 nM for 30 min before fixation. In the remaining cases, post-fixed cells were labeled by incubation with a multiplexed mixture of primary antibodies in HBSS for 60 min at room temperature (293-298 K) to detect immunoreactivity of c-Jun (1:500), phospho-histone H3 (1:100), phospho-histone H2A.x (1:200), p53 (1:400), alpha-tubulin (1:200) and Hoechst 33342 (2 ug/mL). Cells were labeled for multiplexed imaging on two separate plates: a) Hoechst 33342, MitoTracker Red, phospho-histone H3, and alpha-tubulin, and b) Hoechst 33342, phospho-histone H2A.x, and c-Jun. A final rinse with HBSS (50 uL) was performed before analysis. The primary and secondary antibodies for the proteins were phospho-histone H3 (rabbit anti-phospho-histone H3 and FITC-donkey anti-rabbit IgG), phospho-histone H2A.x (mouse anti-phospho-histone H2A.x and FITC-donkey anti-mouse IgG), c-Jun (rabbit anti-phospho-c-Jun and Cy3-donkey anti-rabbit IgG), p53 (sheep anti-p53 and Cy5-donkey anti-sheep IgG), alpha-tubulin (mouse anti-alpha-tubulin and Cy5-donkey anti-mouse IgG). These antibodies are available as the CellCiphr HepG2 assay kit (Millipore).Digital images of each well were captured using a Cellomics ArrayScan VTI (Thermo Scientific Cellomics) (0.8 NA objective, 0.63x optical coupler, and XF-93 filter set) at 20x magnification. The images were acquired using the autofocus feature of the ArrayScan instrument, which entails the following steps. First, the camera focuses on channel 1 (Hoechst 33342), where nuclei are identified. Second, a Z offset of 1 um is used for capturing mitochondria (MitoTracker Red). […]

Question: With `CC1(C)CON(Cc2ccccc2Cl)C1=O` as the compound, how does the outcome read?
Answer: Its outcome is “inactive”.

Question: For `CC(C)C1(C)N=C(c2ncccc2C(=O)O)NC1=O` (stereo not given), which outcome is on record?
Answer: Its outcome is “inactive”.

Question: Which outcome does the source give for `COP(=O)(OC)O/C(C)=C/C(=O)N(C)C` here?
Answer: The outcome was “inactive”.

Question: For `CCSC(=O)N1CCCCCC1`, which outcome is on record?
Answer: Its outcome is “inactive”.

Question: For `N#CN=C1SCCN1Cc1ccc(Cl)nc1`, which outcome is on record?
Answer: Its outcome is “inactive”.

Question: With `O=C(O)c1c(Cl)ccc2cc(Cl)cnc12` as the compound, how does the outcome read?
Answer: Its outcome is “inactive”.

Question: Which outcome does the source give for `CCOP(=S)(OCC)Oc1nc(Cl)n(C(C)C)n1` here?
Answer: Its outcome is “inactive”.

Question: Which outcome does the source give for `Cc1nc(N(C)C)nc(OC(=O)N(C)C)c1C` here?
Answer: The outcome was “inactive”.

Question: For `CO/N=C(/C1=NOCCO1)c1ccccc1Oc1ncnc(Oc2ccccc2Cl)c1F`, which outcome is on record?
Answer: Its outcome is “inactive”.

Question: For `Cn1c(-c2ccccc2)cc(-c2ccccc2)[n+]1C`, which outcome is on record?
Answer: The outcome was “inactive”.

Question: Which outcome does the source give for `CC(C)N1C(=O)N(c2ccccc2)CSC1=NC(C)(C)C` here?
Answer: The outcome was “inactive”.

Question: For `CN=C=S`, which outcome is on record?
Answer: Its outcome is “inactive”.

Question: Which outcome does the source give for `COC(=O)c1c(C(F)F)nc(C(F)(F)F)c(C2=NCCS2)c1CC(C)C` here?
Answer: Its outcome is “inactive”.

Question: Which outcome does the source give for `CC1(C)C(C(=O)OC(C#N)c2cccc(Oc3ccccc3)c2)C1(C)C` (stereo not given) here?
Answer: Its outcome is “inactive”.

Question: Which outcome does the source give for `CCOP(=O)(OCC)Oc1nc(Cl)c(Cl)cc1Cl` here?
Answer: The outcome was “inactive”.

Question: With `CCNC(=O)NC(=O)C(C#N)=NOC` as the compound, how does the outcome read?
Answer: The outcome was “inactive”.

Question: For `COCC(C)N(C(=O)CCl)c1c(C)csc1C` (stereo not given), which outcome is on record?
Answer: The outcome was “inactive”.

Question: For `CCNP(=S)(OC)O/C(C)=C/C(=O)OC(C)C` (stereo not given), which outcome is on record?
Answer: The outcome was “inactive”.

Question: For `COC(=O)NC(=S)Nc1ccccc1NC(=S)NC(=O)OC`, which outcome is on record?
Answer: Its outcome is “inactive”.

Question: For `CC(C)(C)C(=O)C(Oc1ccc(Cl)cc1)n1cncn1` (stereo not given), which outcome is on record?
Answer: The outcome was “inactive”.

Question: Which outcome does the source give for `CCCCC(O)(Cn1cncn1)c1ccc(Cl)cc1Cl` (stereo not given) here?
Answer: The outcome was “inactive”.

Question: For `CCOc1nc(C(Cl)(Cl)Cl)ns1`, which outcome is on record?
Answer: The outcome was “inactive”.

Question: With `COP(=S)(OC)SCn1nnc2ccccc2c1=O` as the compound, how does the outcome read?
Answer: Its outcome is “inactive”.

Question: With `COc1cc(Cl)c(OC)cc1Cl` as the compound, how does the outcome read?
Answer: Its outcome is “inactive”.

Question: With `O=c1n(Cl)c(=O)n(Cl)c(=O)n1Cl` as the compound, how does the outcome read?
Answer: Its outcome is “inactive”.

Question: With `COC(=O)NS(=O)(=O)c1ccc(N)cc1` as the compound, how does the outcome read?
Answer: Its outcome is “inactive”.

Question: For `CC(C)Oc1cccc(NC(=O)c2ccccc2C(F)(F)F)c1`, which outcome is on record?
Answer: Its outcome is “inactive”.

Question: For `N#Cc1c(Cl)cccc1Cl`, which outcome is on record?
Answer: Its outcome is “inactive”.

Question: For `Cc1cnc(C2=NC(C)(C(C)C)C(=O)N2)c(C(=O)O)c1` (stereo not given), which outcome is on record?
Answer: The outcome was “inactive”.

Question: Which outcome does the source give for `CC(C)N1C(=O)c2ccccc2NS1(=O)=O` here?
Answer: The outcome was “inactive”.

Question: With `CSC(=O)c1c(C(F)F)nc(C(F)(F)F)c(C(=O)SC)c1CC(C)C` as the compound, how does the outcome read?
Answer: The outcome was “inactive”.

Question: For `CC1(C)CCC(=Cc2ccc(Cl)cc2)C1(O)Cn1cncn1` (stereo not given), which outcome is on record?
Answer: Its outcome is “inactive”.

Question: With `Nc1c(Cl)c(Cl)nc(C(=O)O)c1Cl` as the compound, how does the outcome read?
Answer: Its outcome is “inactive”.

Question: With `COCc1cnc(C2=NC(C)(C(C)C)C(=O)N2)c(C(=O)O)c1` (stereo not given) as the compound, how does the outcome read?
Answer: Its outcome is “inactive”.

Question: With `N#Cc1c[nH]cc1-c1cccc2c1OC(F)(F)O2` as the compound, how does the outcome read?
Answer: Its outcome is “inactive”.

Question: For `O=C1C2CC=CCC2C(=O)N1SC(Cl)(Cl)Cl` (stereo not given), which AC50 is on record?
Answer: The AC50 was 28.1 µM (active).

Question: With `CC(C)Nc1nc(Cl)nc(NC(C)C)n1` as the compound, how does the outcome read?
Answer: The outcome was “inactive”.

Question: For `CCCN(CC)CC1COC2(CCC(C(C)(C)C)CC2)O1` (stereo not given), which outcome is on record?
Answer: Its outcome is “inactive”.

Question: With `CCCCC(C#N)(Cn1cncn1)c1ccc(Cl)cc1` (stereo not given) as the compound, how does the outcome read?
Answer: Its outcome is “inactive”.

Question: Which outcome does the source give for `Cc1cc(C)nc(Nc2ccccc2)n1` here?
Answer: Its outcome is “inactive”.
